Many of the other results were omitted from the sample, so hits are more common in it than they were.
Dicer inh: inhibitors of Dicer pre-microRNA processing, primary screen, biochemical, cat-ELCCA, chemiluminescence | z-score at 25 µM | hit rate 6% among 47,000 | cat-ELCCA pre-miR-21 Dicer processing; hits give high values | AID 1347074, 2019 | Endoribonuclease Dicer (Homo sapiens), Q9UPY3; in the data active means z-score above about 3, passing the limit was not always enough;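 further: plate controls were vehicle for no effect and no enzyme for full effect; higher signal means more uncleaved substrate so more Dicer inhibition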
Target sequence (Q9UPY3 whole entry, looked up): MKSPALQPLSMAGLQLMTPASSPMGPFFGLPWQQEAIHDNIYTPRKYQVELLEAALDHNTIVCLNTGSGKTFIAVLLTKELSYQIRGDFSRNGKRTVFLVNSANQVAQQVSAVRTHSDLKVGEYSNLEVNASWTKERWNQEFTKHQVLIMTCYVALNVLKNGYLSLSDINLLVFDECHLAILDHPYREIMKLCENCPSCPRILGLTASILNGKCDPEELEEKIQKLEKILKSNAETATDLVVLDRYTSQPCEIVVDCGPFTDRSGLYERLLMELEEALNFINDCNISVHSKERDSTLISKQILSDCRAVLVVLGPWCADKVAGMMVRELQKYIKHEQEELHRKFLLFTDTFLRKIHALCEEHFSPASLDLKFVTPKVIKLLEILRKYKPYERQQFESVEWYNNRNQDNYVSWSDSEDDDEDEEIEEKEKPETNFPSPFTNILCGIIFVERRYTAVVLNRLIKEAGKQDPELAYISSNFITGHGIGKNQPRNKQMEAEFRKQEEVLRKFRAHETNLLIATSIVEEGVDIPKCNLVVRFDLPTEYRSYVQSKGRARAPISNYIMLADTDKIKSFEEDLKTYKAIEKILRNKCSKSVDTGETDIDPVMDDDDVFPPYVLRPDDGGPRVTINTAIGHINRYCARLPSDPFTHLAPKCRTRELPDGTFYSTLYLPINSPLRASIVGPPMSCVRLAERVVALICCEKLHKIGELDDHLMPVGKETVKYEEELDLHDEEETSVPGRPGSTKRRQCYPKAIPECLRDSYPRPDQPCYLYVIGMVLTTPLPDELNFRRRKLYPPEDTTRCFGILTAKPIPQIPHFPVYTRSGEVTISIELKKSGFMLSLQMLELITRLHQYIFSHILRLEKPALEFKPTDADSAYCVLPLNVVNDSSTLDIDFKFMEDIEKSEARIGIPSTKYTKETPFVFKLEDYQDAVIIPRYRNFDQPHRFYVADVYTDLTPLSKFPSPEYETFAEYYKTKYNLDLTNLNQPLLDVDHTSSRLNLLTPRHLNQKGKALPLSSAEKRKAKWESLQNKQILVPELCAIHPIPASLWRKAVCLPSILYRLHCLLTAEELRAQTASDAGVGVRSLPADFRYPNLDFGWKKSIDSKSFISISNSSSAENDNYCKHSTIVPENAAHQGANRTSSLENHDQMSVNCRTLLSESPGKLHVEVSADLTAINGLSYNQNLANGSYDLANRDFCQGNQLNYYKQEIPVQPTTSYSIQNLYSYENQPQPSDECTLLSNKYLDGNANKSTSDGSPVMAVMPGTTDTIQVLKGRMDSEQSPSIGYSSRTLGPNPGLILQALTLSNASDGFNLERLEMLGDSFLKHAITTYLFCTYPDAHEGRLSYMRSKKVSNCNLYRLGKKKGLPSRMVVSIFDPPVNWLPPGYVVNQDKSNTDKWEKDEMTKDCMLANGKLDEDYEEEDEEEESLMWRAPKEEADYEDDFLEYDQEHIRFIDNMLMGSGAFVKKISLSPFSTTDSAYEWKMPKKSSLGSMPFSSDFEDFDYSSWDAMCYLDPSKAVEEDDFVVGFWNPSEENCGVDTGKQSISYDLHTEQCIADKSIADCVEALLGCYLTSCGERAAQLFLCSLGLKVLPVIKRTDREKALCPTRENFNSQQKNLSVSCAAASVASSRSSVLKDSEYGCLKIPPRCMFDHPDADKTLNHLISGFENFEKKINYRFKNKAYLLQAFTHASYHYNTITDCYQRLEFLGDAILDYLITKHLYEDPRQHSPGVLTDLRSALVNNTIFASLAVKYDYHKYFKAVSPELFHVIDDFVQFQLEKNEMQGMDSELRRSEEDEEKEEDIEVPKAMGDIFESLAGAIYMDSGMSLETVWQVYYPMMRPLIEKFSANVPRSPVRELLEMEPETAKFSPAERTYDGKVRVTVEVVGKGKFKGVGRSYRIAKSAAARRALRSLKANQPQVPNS
The depositor's hits bear a star.

SMILES	Dicer inh
O=C1c2ccccc2CC(=O)c2sccc21	1.9
COc1ccc(Br)cc1C1NC(=O)c2c(sc3c2CCCC3)N1 (stereo not given)	-0.09
CN(/N=C/Cc1nnnn1-c1ccc(Cl)cc1)c1ccccc1	-1.1
O=C(Nc1ccccc1)Sc1ccccc1Cl	-0.56
N#Cc1c(SCC(=O)c2ccc([N+](=O)[O-])cc2)nsc1SCC(=O)c1ccc([N+](=O)[O-])cc1	0.7
CC(CCC(=O)Nc1nccs1)C(=O)O (stereo not given)	-0.49
CC(c1ccccc1)C1CC(=O)N(Cc2ccco2)C1=O (stereo not given)	1.9
Cc1c2c(=O)n(-c3ccccc3)[nH]c2cc(=O)n1Cc1cccnc1	0.96
O=C(Nc1cc(Cl)cc(Cl)c1)N1CCCc2ccccc21	-0.22
COc1ccc(C(=O)c2oc3ccc(Cl)cc3c2N)cc1	0.05
Cn1cc(Cl)c(/C=C(\C#N)S(=O)(=O)C(C)(C)C)n1	4.2*
C=CCN(CC=C)Cc1c(C)[nH]c2ccc(Br)cc2c1=O	0.25
CCOC(=O)C1=C(C)NC2=C(C(=O)CC(C)(C)C2)C1c1ccc(CC)cc1 (stereo not given)	1.6
C[C@@H]1CCN(C(=O)C(CCCN=C(N)N)NS(=O)(=O)c2cccc3c2NC[C@H](C)C3)C(C(=O)O)C1 (stereo not given in full)	-1.8
CC1(C)CC(=O)c2c(S(C)(=O)=O)sc(Br)c2C1	-1.3
O=C(Nc1ccc(OC(F)(F)F)cc1)Nc1cncc(C(F)(F)F)c1	-0.05
O=C1CCCC2=C1C(c1ccc(Br)cc1)C1C(=O)c3ccccc3C1=N2 (stereo not given)	-0.78
N#C/C(=C\N1CCCC1)S(=O)(=O)c1ccc(Cl)cc1	1.6
CCCCC#Cc1cncc(-c2n[nH]c(=S)n2C)c1	-1.6
CCOc1cc(-c2cc(O)c3c(C)oc(C)c3c(=O)c2)ccc1O	0.83
COc1cccc2c1OC(C(C)C)N1N=C(c3ccccc3O)CC21 (stereo not given)	0.12
COc1ccc(C2C(C(=O)OCC3CCCO3)=C(C)NC3=C2C(=O)CC(C)(C)C3)cc1O (stereo not given)	-0.23
c1ccc(C2Nc3cccc4cccc(c34)N2)cc1	6.2*
O=[N+]([O-])/C=C/c1c(-c2ccc3ccccc3c2)[nH]c2ccccc12	1.1
Cc1cc(NC(=O)c2ccc3c(c2)OCCO3)no1	4.2*
SMILES	Dicer inh
CC1CCc2c(sc3nnn(CC(N)=O)c(=O)c23)C1 (stereo not given)	6.4*
O=C(CSc1nc(-c2ccco2)cc(C(F)(F)F)n1)NCc1ccco1	-0.76
COc1cccc(C2C3=C(CC(c4ccccc4)CC3=O)Nc3ccccc3N2C(=O)C2CC2)c1 (stereo not given)	3.7*
Cc1ccc(C(C)C)c(OCCCN2C(=O)C(=O)c3cccc(C)c32)c1	0.44
Clc1ccc(OCOc2ccc(Cl)cc2Cl)c(Cl)c1	0.21
COc1ccc(NC(c2ccccn2)c2ccc3cccnc3c2O)cc1 (stereo not given)	3.1*
COC(=O)COc1ccc(C2C(C(=O)OC)=C(C)NC3=C2C(=O)c2ccccc23)cc1 (stereo not given)	-0.33
C/C(=N\NC(=O)N/N=C(\C)c1ccc([N+](=O)[O-])cc1)c1ccc([N+](=O)[O-])cc1	-1.2
Oc1c(C(c2ccc(F)cc2)N2CCCCC2)ccc2cccnc12 (stereo not given)	3.7*
O=C(O)CCC(=O)N1c2ccccc2NC2=C(C(=O)CC(c3ccc(F)cc3)C2)C1c1cccs1 (stereo not given)	-1.8
C/C(=C\c1ccc(N)cc1)c1nc2ccccc2[nH]1	3*
COc1ccc(OCc2nnc3n2N=C(c2ccc(Br)cc2)CS3)cc1	3*
COC(=O)c1cnn(-c2c(Cl)cccc2Cl)c1C(OC)OC	-1.6
O=[N+]([O-])c1cc(C2OCC3(CO)COC(c4csc([N+](=O)[O-])c4)N23)cs1 (stereo not given)	2.4
CCc1ccccc1-n1c(SCC(O)C(F)(F)F)nc2ccccc2c1=O (stereo not given)	-0.29
COc1cc(O)ccc1C1Nc2c(C)cccc2-c2cc(C)nn21 (stereo not given)	3.8*
COc1ccc(OCC(O)CNS(=O)(=O)c2cc(Cl)sc2Cl)cc1 (stereo not given)	-0.38
CC1CCc2c(sc3nnn(CC(=O)Nc4ccc(Br)cc4)c(=O)c23)C1 (stereo not given)	-1.1
CSc1nc(C)c(CC2CC2)c(=O)[nH]1	2.1
CCc1ccnc(NC(=O)Nc2ccc(C)c(Cl)c2)c1	-0.36
Cc1c(C)c(C)c(CNC(=S)NN)c(C)c1C	1.6
Cn1c(=O)c2c(nc(Cl)n2Cc2ccc(F)cc2)n(C)c1=O	3.1*
Cn1c2c(c(=O)n(C)c1=O)C(CC(=O)Nc1ccc(Cl)cc1)C(=O)N2 (stereo not given)	1.1
Cn1c(Cc2nc(-c3cnccn3)no2)nnc1SCc1c(Cl)cccc1Cl	-1.4
S=C(NCCc1ccccc1)Nc1cc(Cl)c(Cl)cc1Cl	4.7*
SMILES	Dicer inh
O=C(O)/C=C\C(=O)NCc1csc2ccccc12	5.3*
Nc1nc(-c2csc3ccccc23)cs1	3.3*
Cc1[nH]nc(N/N=C/c2ccccc2Cl)c1C(=O)O	2.9
O=C(NCc1ccccc1)Nc1cc(=O)c2ccccc2o1	0.51
CCOC(=O)c1c(O)c2ccccc2[nH]c1=O	0.85
CC1(C)Cc2c(sc(NC(=O)CN3C(=O)C4CC=C(Cl)CC4C3=O)c2C#N)CO1 (stereo not given)	4.8*
CCC(CC)c1nc2cc(OC)c(OC)cc2c(=O)o1	0.71
Cc1c(C)c(C)c(S(=O)(=O)Nc2ccc(Cl)cc2Cl)c(C)c1C	-0.12
CCOC(=O)C1CCN(C(=O)Nc2cc(F)ccc2C)CC1	1.6
COc1ccc(OC)c(-c2noc(CSc3nc4ccccc4[nH]3)n2)c1	0.06
CCOC(=O)/C(C#N)=C(\N=C(/N)c1ccc(C(F)(F)F)cc1)Nc1ccc(Cl)cc1	0.59
COc1ccc(-c2nnc(SCCC(=O)O)o2)cc1	-0.26
O=C1N(CN2CCCCC2)c2ccc(Br)cc2C12OCCO2	0.93
COc1ccccc1Nc1n[nH]c(C)c1[N+](=O)[O-]	1.9
O=c1oc2ccccc2nc1/C=C(\O)c1ccc([N+](=O)[O-])cc1	-0.39
Fc1cccc(CN2CCN(Cc3ccccn3)CC2)c1	0.51
CC1CCc2c(sc(NC(=O)c3ccco3)c2C(=O)O)C1 (stereo not given)	1.5
CNc1ncnc(NNC(=O)Nc2cccc(Cl)c2)c1[N+](=O)[O-]	1.6
CC1=CC(C)C2(CO)COC(c3ccc4c(c3)OCO4)C1C2C (stereo not given)	-1.3
CN(C)c1ccc(-c2nc3n(n2)C(c2cccnc2)C2=C(CCCC2=O)N3)cc1 (stereo not given)	1.2
CCCCOC(=O)Oc1ccc2c(=O)c(Oc3ccc(C)cc3)coc2c1	3.5*
O=C1SCCC1NS(=O)(=O)c1ccccc1 (stereo not given)	0.5
O=C(CCC1CCCC1)N1CCN(S(=O)(=O)c2ccc3ccccc3c2)CC1	3.1*
O=C(O)CSc1nc2ccccc2n1Cc1ccccc1	-1.6
CCOc1ccc(/C(O)=C2\C(=O)C(=O)N(c3nnc(C)s3)C2c2ccccc2F)cc1 (stereo not given)	0.96
SMILES	Dicer inh
Cn1nccc1N1C(=O)c2ccccc2C1=O	-1.1
CSC1=N/C(=C\c2ccc(Cl)cc2Cl)C(=O)N1Cc1ccccc1	-0.6
O=C1CC(c2cccs2)Cc2nc(NCCSc3ccc(Cl)cc3)ncc21 (stereo not given)	0.83
CC1=C(C(=O)OC(C)(C)C)C(c2ccccc2)NC(=O)N1C (stereo not given)	0.75
S=C(NNC(=S)NC1CC2C=CC1C2)Nc1ccccc1Cl (stereo not given)	1.9
O=C(O)CNC(=O)/C=C/c1ccccc1	-0.57
